Hit rate of the full screen: of about 53,000 sequences, about 3,700 (7%) were called active. Many of the other results were omitted from the sample, so actives are more common in it than they were. Unmarked numbers belong to inactive results.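 Rule for the calls: active = gene knockdowns whose robust z-score for IL-1 alpha signal is at least 2 or at most -2, so actives lie on both sides; inactive = the rest.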
Assay: Components of the Cytosolic LPS Sensing Pathway: Gene Identification via Genome-wide siRNA Screen
Conditions: RAW264.7 macrophages, IL-1a HTRF, actives lie on both sides, screened at 100 nM (by protocol), cells primed 5 h with Pam3CSK4 first
Description: Non-canonical inflammasome activation by cytosolic LPS is a critical component of the host response to Gram-negative bacterial infection, however we lack a comprehensive understanding of the cellular processes that control this pathway. Here we describe a genome-wide siRNA screen to identify genes regulating the mouse macrophage IL-1 alpha response to cytosolic LPS.
RAW264.7 cells were maintained in complete DMEM media, comprising DMEM with 4.5 g/L glucose, 10% FBS (Gemini Bio-Products, West Sacramento, CA), 2 mM Glutamine (Lonza) and 20 mM HEPES (Lonza), hereafter complete DMEM.
The RNAi screen was conducted in 384-well format using the Ambion Silencer Mouse Genome siRNA Library (#4391425), which consists of three unique, nonoverlapping, nonpooled siRNAs for each of 17,000 gene targets. siRNA reagents ([…]) were stamped into 384-well white flat-bottom microplates (Corning, 3570) using a Velocity11 VPrep liquid handling system (Agilent) integrated into a BioCel robotic platform (Agilent) in columns 1-22, leaving columns 23-24 empty for negative (Ambion, Negative control #1) and positive (mouse Casp4) controls, respectively. The median value of each plate's negative control column was used to normalize sample wells, and the positive control was used to assess transfection efficiency and assay performance.
Lipofectamine RNAiMAX Transfection Reagent ([…]; Invitrogen) was added in […] serum-free, antibiotic-free media to plate wells using a Thermo Scientific Matrix WellMate and Microplate Stacker. Plates were incubated for 45 min at room temperature to allow for the sufficient formation of siRNA-lipid complexes. Cells were seeded at a density of 1x10^4 cells per well in 20 microL media containing 20% (vol/vol) FBS without antibiotics. The final concentration of siRNA in each well was 100 nM. Cells were cultured for 48h at 37 degrees C in 5% CO2 before addition of […] of TLR ligand Pam3CSK4 for 5 hours. The medium was then removed, replaced with […] growth media and cell were transfected with […] of LipidA and TransIT-TKO (Mirus) for 24 hour. At the end of the LipidA treatment, […] of supernatant was transferred to a 384 Greiner Bio-one non-binding low volume plate and […] of IL-1a HTRF reagent (Cisbio, 62MIL1APEH) was added and incubated at room temperature overnight. The plates were read on an EnVision plate reader (PerkinElmer). Cell viability was measured by adding 20ul Cell Titer Glo to the original plate and running a luminescence read on the EnVision. The quantified IL-1a signal for each siRNA gene-targeted well was divided by the median of the negative control wells and multiplied by 100 to achieve a negative control normalized value for each well/siRNA. This normalized value was then used to generate a robust z-score by first taking the log of each value and then by subtracting the median and dividing by the […].

Sequence	z-score
CCAAUAGUUGUGGACAUGATT against Crisp1	1.82
GGCAUUGUGAAAUCCUAUUTT against Lhx5	-1.31
GCGAUGAGAUUGUUGCUGUTT against Ttc33	2.32 (active)
GCCUCAUUUGCUUCACUGUTT against Cd163l1	0.148
GCCCUAAUCUAUGGGACAUTT against Tmem179	3.06 (active)
GGCUUAUGACGAAUUAGUCTT against Ubn2	0.274
GGAUCCUGAACGAAAAAGGTT against Med19	-0.0986
GGGUGACAGGGCAUGAGAATT against Macroh2a3	0.611
GGAGAAGAGUUAUUGGAUATT against Dnajb4	0.901
GGAAAGCUCUUUGUGUCGGTT against Gramd3	-0.476
GCGUAUAAGCUCAGUAGACTT against Phlpp1	1.06
GCUAGCCAUGGUUACCCACTT against Slc39a3	-0.818
GGAUUCUAUGACAAAGACATT against Ddx3x	1.84
GGUAACUGGUGUCAUUUAATT against Zfp474	0.619
GGAGAAGUUUAGUGAAGAATT against Rmdn2	-2.48 (active)
GUAAGGUCACCGGGUUGCATT against Lor	0.547
GGUUGUGCAGUUUUAUUUCTT against Tceal1	-0.176
CCAGUACCCGUCUGAAAAGTT against Olfr215	-0.457
GGCAUAGCUCAGUGAUAGCTT against Tmem19	0.117
GGAACAAACCAAGUUCACATT against Kcnip2	-0.66
GGAAAUUACUUUGAUACUCTT against Rfx3	1.5
GGCUUACGAUGAAAAUAAATT against Lca5	-1.94

Sequence	z-score
GGUUCAAAACUACACACACTT against Sp9	0.512
GGCAGAAAGUAAAUCCGUGTT against Exoc3l4	-1.22
GGCUCUGUAUCGGAAGGCUTT against Zc3h7a	0.817
GGAGCUAAACCAAUGGCAATT against Txndc15	0.479
GGCUCUCAAUUUUAUUUCUTT against Ncaph2	0.894
CGGCGUGUUUAUUUGCUAUTT against Rab27a	-1.38
GCUCAAACGAAAUGAUUCATT against Gys2	2.01 (active)
GGAAUACGAAGAGAUUAUATT against Zw10	0.65
GCCAAUAUUUGUUUUUGAGTT against Ranbp3l	0.0685
GGAAAUUGUGGACAUGAUCTT against Sult1c1	-3.27 (active)
CCCUCUUAGUAACUGGCUCTT against Cdhr4	-0.0846
CCCUCUUUACCAGUAUUACTT against Pla2g5	0.287
CCCUGGUCGUCAUUUUCAATT against Morc2b	1.54
CGGGUAAUAAGGAUUUGGGTT against Cadm4	2.05 (active)
GGCAUUAGGAUACAUAACATT against Rpgrip1l	-0.743
GGCCAGUGGGAAGUGAAGATT against Sec13	0.124
GGGAAAUGACCUUCAUUGGTT against Rbl2	1.05
GGAGAGCUCUAUGGAUCGATT against Fgf16	0.784
CCAAAACGGAAUCCUAAUATT against Nyap2	-1.34
GGACAAACAAGUGAAAUACTT against Morf4l1	0.209
GGCCUGUUGAUUGCAUAUUTT against Sppl2a	-1.01
GCAUUUCCUAUAAUCGUUGTT against Olfr360	0.371

Sequence	z-score
GGAGCACUAUGAUGAGUUCTT against U2af1	-0.452
GCCACAUAAGGUUGUUCCCTT against Gamt	2.9 (active)
GGAAUUGGUCUAUAUGCGUTT against Il2ra	-1.02
GGACCAGUUUAUCCAGCACTT against Mc3r	-0.699
GGAUGGAGCUACUGAAAUUTT against Dera	0.39
GGUUCUAGACAAUUACCUGTT against Clic1	2.43 (active)
GGGCAAAGACAGUAUUCAATT against B530045E10Rik	0.4
GGUGGUUGGAGUACUCAAGTT against Capza1	-2.53 (active)
GGGCAAUGAUUUCGCCUUCTT against Ninj1	0.337
GGAUAUCCGUGAGAUUUCATT against Timm9	3.7 (active)
GGAGAACUAUUCAGAAACUTT against Btbd11	-0.0178
GGCUUUUCAGCAGGUUUAATT against Ube2g1	5.04 (active)
GGACAAAAGCAAAGAAAAGTT against R3hdm2	-0.822
GCCCGUCCUGUUUGGAUUATT against Wdr53	0.501
GGAAAUAUCUCUGGUAAUATT against Reln	-2.17 (active)
GGCUACAUGAGAAGCACAGTT against Disc1	1.64
GGCUGAUGAUACUUAAACATT against Vmn1r83	-1.26
GGAGGCUGAGUAUUGGCUUTT against Pi4k2b	-1.06
CGAUUUCACAAAAACAUGATT against Vta1	-0.394
GGUGAUGAUGAUGUCUUUGTT against B3gnt7	1.93
GGUUCUACAGAUGUUUUCUTT against Tnfrsf22	3.84 (active)
GCUAUUGAGAAACCACUUATT against Rasef	-0.276

Sequence	z-score
GGCAGCUGGAAAGACAAAATT against Snca	1.19
GGAAAACAAGAAAGAUGAATT against Snupn	-1.05
GGUGGAAUUCAUUUUGACATT against Dnajb6	-0.42
GGGUUUAGAGACCCUGAGATT against Klc2	-2.09 (active)
CGUUAGCUGUUAUGAUCUATT against Cept1	0.203
GCUCAUCCAUUACGAGUUGTT against Dusp18	0.878
GGCUCAUGAGAAGACACACTT against Zbtb17	0.204
GGUGAAGAGUUCAAACAUCTT against Atp9a	1.29
GCUUUGGACAAUAAGAAGUTT against Cdkl1	-0.838
GGUUUUGUUAUGGUAAGUCTT against Vdr	-0.573
GGUCAUUGAUCUCAGCAACTT against Optc	-0.427
GCUGGAAACCCGUAUACUATT against Krt23	2.16 (active)
GGAAAUAAGCAGCGCAUGCTT against Ippk	-1.27
CCUGAGUCUCGGUUCACAATT against Kif12	-2.13 (active)
GGUACUCUCAUUAUCUUUCTT against Tlr8	-0.217
GGGAGAGAACGUGUUCUUCTT against P2rx6	-0.477
GGGACAAUUGGAAAGGCGATT against Wdr55	0.507
GGAAGUGUAUUCAAGAAGUTT against Tapt1	3.02 (active)
GCAACACAUUUGAACCACUTT against Usp15	-1.79
GGAGAAGGUAGUUCUGAAATT against Slc7a11	-0.349
GGAGGGAUCUAAGGAACAGTT against Fgf8	0.263
GGAAUUUUCUGGAAAUCCATT against Tctn2	-0.111

Sequence	z-score
CGAAAGCACACACGUAGAATT against Erdr1	0.391
GCAACCGCGUCACAUUGAATT against Bicc1	0.655
CCACUUGUAGACUUGAUUUTT against Jag1	0.618
GCUCGUUGCAUAAAAAGAGTT against Creg2	-0.286
CGGACACACAGUUGAUCCGTT against Cct6b	-2.15 (active)
GGAGAAGCAUGGCUAUAACTT against Rcor2	-0.393
GGAGAUUGGGAUCAAAGCCTT against Mthfd1	-1.56
GGACAUGACAUUUUUACGCTT against Cyp4f16	-1.26
GGGCAUCUCAGAUUUAGCUTT against Cct3	-0.0572
GGCUUUCUUCAACCUGAGUTT against Duoxa1	-2.43 (active)
GGACUACAUGGAUGCCAUGTT against Prkrip1	0.482
GGAGAUCCUUCAUUACCUGTT against Psap	-1.34
GGAACUGACUGCCUAUUCCTT against Gnb3	1.08
GGAGCAAGUAUUUACAUUGTT against Psmd10	1.55
GGAGUAACAACACAACAUUTT against Mab21l1	1.43
GGGUUACUUUAGCUAUUUCTT against Rbm14	-1.11
GGUACAAGGUCAUCAUGAGTT against Olfr1341	-2.85 (active)
CGAGUUCAUCAAAAAGGAATT against Kansl1l	0.708
GGAUACAUUAAGGUGCAAGTT against Aldh1a7	0.819
GGACAAUUCAGAGUGAUAGTT against Mog	-2.21 (active)

From PubChem BioAssay AID1508600 (Functional Genomics Laboratory (NCATS/FGL), 2020)
